Source: PubChem
SNCA expr inh: Primary qHTS assay for inhibitors of alpha-synuclein gene (SNCA) expression; HEK-293 SNCA-luciferase knock-in, luminescence, 24 h; Potency, µM (top dose mostly 57.2 µM), without a hit: at the top dose activity change, negative = inhibition, actives largely listed as inhibitors; 0.17% of 140,000 active;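 further: potency means the concentration at half of the fitted maximal effect; plate controls were DMSO cells for no effect and cell-free wells for full effect; nearly all actives have a fitted effect of over 45% in size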
IP6K1 inh: Primary qHTS assay for small molecule inhibitors of Inositol hexaphosphate kinase 1 (IP6K1); Inositol hexakisphosphate kinase 1 (Homo sapiens), Q92551; activity change, % (series mostly up to about 58 µM); 0.81% of 140,000 active; IP6K1 kinase, ADP-Glo luminescence, 2 h; hits give low values; in the data active means activity change below about -25%; further: on the % scale 0 is the no-effect control and ±100 the full control effect
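ADP-Glo luminescence measures ADP made by human IP6K1 during a 2 h RT reaction with ATP/IP6 (mix at 1.3 mM/130 uM); top library doses 57.5 and 19.1 uM final.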
KDM5B inhibitor: Primary screen for KDM5B Histone Demethylases FDH-coupled qHTS. AID 1347165, 2019. Potency, µM (series often up to 57.7 µM), hits mostly inhibitors. KDM5B demethylase, FDH-coupled NADH fluorescence (FDH is formaldehyde dehydrogenase). 2.6% of 220,000 active. Lysine-specific demethylase 5B (Homo sapiens), Q9UGL1; further: potency means the concentration at half of the fitted maximal effect; 0% is about no effect; nearly all actives have a fitted effect of over 70% in size
Target sequence (Q9UGL1 whole entry, looked up): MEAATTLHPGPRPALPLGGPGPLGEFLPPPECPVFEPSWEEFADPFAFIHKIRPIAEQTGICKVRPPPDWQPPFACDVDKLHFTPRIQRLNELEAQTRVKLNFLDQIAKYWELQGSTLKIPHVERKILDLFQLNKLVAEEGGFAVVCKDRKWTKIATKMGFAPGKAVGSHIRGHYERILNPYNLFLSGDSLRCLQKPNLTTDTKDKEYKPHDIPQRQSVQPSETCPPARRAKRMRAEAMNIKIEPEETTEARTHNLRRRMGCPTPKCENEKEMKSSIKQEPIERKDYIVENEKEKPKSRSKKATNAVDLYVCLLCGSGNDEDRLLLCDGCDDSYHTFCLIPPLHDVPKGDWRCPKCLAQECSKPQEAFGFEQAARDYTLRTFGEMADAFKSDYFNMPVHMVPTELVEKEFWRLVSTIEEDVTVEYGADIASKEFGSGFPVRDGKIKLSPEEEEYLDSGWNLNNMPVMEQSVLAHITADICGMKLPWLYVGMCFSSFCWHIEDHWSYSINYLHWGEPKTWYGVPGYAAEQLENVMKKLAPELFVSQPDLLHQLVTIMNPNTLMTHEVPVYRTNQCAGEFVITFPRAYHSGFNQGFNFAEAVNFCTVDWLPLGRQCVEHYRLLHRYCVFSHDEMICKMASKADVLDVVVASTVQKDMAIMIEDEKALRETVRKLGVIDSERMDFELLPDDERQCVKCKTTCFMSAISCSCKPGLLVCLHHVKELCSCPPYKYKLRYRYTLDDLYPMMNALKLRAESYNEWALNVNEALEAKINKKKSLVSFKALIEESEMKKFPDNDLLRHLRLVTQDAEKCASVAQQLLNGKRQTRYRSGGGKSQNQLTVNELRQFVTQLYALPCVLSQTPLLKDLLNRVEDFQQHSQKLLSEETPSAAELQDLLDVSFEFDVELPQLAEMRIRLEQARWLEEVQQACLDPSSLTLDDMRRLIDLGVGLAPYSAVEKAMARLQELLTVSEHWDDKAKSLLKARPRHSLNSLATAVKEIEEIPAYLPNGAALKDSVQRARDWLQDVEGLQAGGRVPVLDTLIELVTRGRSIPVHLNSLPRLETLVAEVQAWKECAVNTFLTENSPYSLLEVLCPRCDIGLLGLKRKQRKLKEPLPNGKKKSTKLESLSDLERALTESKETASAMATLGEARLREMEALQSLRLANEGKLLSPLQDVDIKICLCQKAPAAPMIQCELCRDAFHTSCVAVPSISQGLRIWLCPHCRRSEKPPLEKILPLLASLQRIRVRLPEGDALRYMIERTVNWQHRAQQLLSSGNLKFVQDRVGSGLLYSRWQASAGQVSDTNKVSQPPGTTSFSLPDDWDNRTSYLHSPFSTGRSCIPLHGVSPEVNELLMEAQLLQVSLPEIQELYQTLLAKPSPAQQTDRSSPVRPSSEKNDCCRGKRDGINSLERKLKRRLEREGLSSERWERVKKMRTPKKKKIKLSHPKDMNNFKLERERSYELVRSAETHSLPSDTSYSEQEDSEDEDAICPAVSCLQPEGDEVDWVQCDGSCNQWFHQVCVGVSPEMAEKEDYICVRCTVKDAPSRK
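Compound dilutions met 200 nM (final) KDM5BΔAP for 10 min at room temperature before substrate addition. The substrate mix held 12.5 µM H3K4me3 with cofactors 25 µM α-ketoglutarate and 50 µM Fe²⁺. NADH signal gain over 30 min defined activity.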
HEK293 viab: GF-AFC viability counterscreen for inhibitors of alpha-synuclein gene (SNCA) expression | HEK-293-SNCA-luc viability, GF-AFC fluorescence, 24 h | Potency, µM (doses to about 57.1 µM), without a hit: at the highest dose activity change, negative = cytotoxicity, usual class: cytotoxic | 0.12% of 150,000 active;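 further: potency means the concentration at half of the fitted maximal effect; 0% = DMSO-treated cells and -100% = medium-only wells without cells; nearly all actives have a fitted effect of over 30% in size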
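HEK-293-SNCA-luc cells (1500/well) plated 24 h, then exposed 24 h to a dilution series; GF-AFC added 30 min at 37C, fluorescence 405/540 nm; normalised to medium-only and DMSO wells, Hill fit.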
* hit, by the source's call; i = inactive; u = inconclusive; x = no result given; [ ] = another dose, or the depositor's remark. The list is not random: actives were taken first. Their share in the collection is about 2.8%. Unless noted, the call rests on the fitted dose curve; in most records, active means well fitted curve in the direction sought with a large enough effect; inconclusive means small, poorly fitted or top-dose-only effect, or another doubt; inactive means no such curve, though single readings can be large; an effect the other way counts as inactive or inconclusive.

SMILES | SNCA expr inh | IP6K1 inh | KDM5B inhibitor | HEK293 viab
O=C(NCc1nnc2ccc(-c3ccc(Cl)cc3)nn12)c1cccc(Cl)c1 | 0% | 4 | 22µM* | -8%
c1ccc(-c2nnc3ccc(NC4CCC4)nn23)nc1 | 23%[87.6 µM] | -12 | u | 12%[87.6 µM]
Cn1ccc(NC(=O)C2(C)CN(Cc3ccccc3)Cc3ccc(N4CCOCC4)nc32)n1 (configuration not stated) | -14% | 22 | 11µM* | -13%
COc1ccccc1NC(=O)Cn1ccn2nc(-c3ccc(F)cc3)c(CO)c2c1=O | 6% | 30 | u | -9%
c1ccc(-c2noc(-c3cncnc3NCc3cccs3)n2)cc1 | 8% | -12 | u | 2%
O=C(NCCc1ccccn1)c1ccc2nccn2c1 | 17%[87.6 µM] | -8 | u | -3%[87.6 µM]
Cc1nnn2c(C(=O)NCc3ccc(Cl)nc3)cccc12 | 20%[87.6 µM] | 3 | 35µM* | -15%[87.6 µM]
COc1cc(Cl)ccc1C(=O)N[C@@H]1CN(c2ccncn2)C[C@H]1CN(C)C | 0% | -7 | i | -12%
CC(NC(=O)CCc1ccccc1)C1CC2CCC1C2 (configuration not stated) | x | x | i | x
C[S+](=O)([O-])c1ccc(-c2nc(C(=O)NCc3ccc(F)cc3)n3ccncc23)cc1 | -3% | -14 | i | 14%
CS(=O)(=O)N(C1CC1)C1CCOC2(CCN(C(=O)C3(c4ccccc4)CC3)CC2)C1 (configuration not stated) | 27% | 11 | i | 9%
Cc1ccc(-c2nn(CC(=O)O)c(=O)c3ccccc23)cc1 | x | x | i | x
S=C1NC2(CCCCC2)N=C1c1ccc(Cl)cc1 | x | x | i | x
N#Cc1ccc(Oc2nc(-c3ccccc3O)nc3ccccc23)cc1 | x | x | i | x
Cc1noc(-c2ccn3c(CNC(=O)c4ccc(F)c(Cl)c4)nnc3c2)n1 | 3% | 18 | 25µM* | 0%
Cc1noc(-c2cccs2)c1C(=O)NCCCCc1ccccc1 | 5% | -10 | 32µM* | -1%
CCOc1ccccc1C(=O)NCc1nnc2c(-c3nc(C4CC4)no3)cccn12 | 9% | 3 | i | -5%
COc1ccc(-n2cc(CN3CCCC(O)C3)c(-c3cccc(F)c3)n2)cc1 (configuration not stated) | 67% | -1 | 22µM* | u
COCCNC(=O)c1ccc2c(c1)OCCN(c1ccccc1)C2 | -23%[87.6 µM] | -5 | i | -10%[87.6 µM]
O=C(c1ccc(-c2ncc3cnc(C4=CCOCC4)cn23)cc1)N1CC[S+](=O)([O-])CC1 | 9%[87.6 µM] | -12 | 35µM* | -4%[87.6 µM]
CNC(=O)[C@H]1C[C@H](Oc2ccccc2)CN1Cc1c[nH]c2ccc(OC)cc12 | -16% | 1 | i | -10%
CS(=O)(=O)N1CCCN(Cc2cccc(F)c2)CCNC(=O)CC1c1ccccc1 (configuration not stated) | -8% | 9 | i | 4%
COc1cc(-c2onc(C)c2C(=O)NCc2cccc(F)c2F)cc(OC)c1OC | 9% | -7 | 32µM* | -15%
O=C(NCC1(c2ccccc2)CCCC1)c1cc(=O)c2ccccc2o1 | x | x | i | x
O=C(NCc1cccc(F)c1)c1nc2c(o1)CCN(Cc1cc(F)ccc1F)CC2 | -3%[87.6 µM] | 24 | 32µM* | -2%[87.6 µM]
SMILES | SNCA expr inh | IP6K1 inh | KDM5B inhibitor | HEK293 viab
COc1ccc(C(=O)Nc2ccc3[nH]ccc3c2)cc1 | x | x | i | x
O=C1CC2(CCN(Cc3ccc(F)cc3)CC2)Oc2ccccc21 | 9%[87.6 µM] | 15 | 28µM* | -8%[87.6 µM]
Cc1ccc(-c2nnc([C@H]3CCN(Cc4ncc[nH]4)C3)o2)cc1 | -7%[87.6 µM] | -10 | 35µM* | 10%[87.6 µM]
COCCNC(=O)c1cn2ccnc(-c3ccc(C)cc3)c2n1 | 30% | 20 | i | -21%
COc1ccc(Cl)cc1C(=O)NCc1nnc2ccc(-c3ccccc3)nn12 | -2% | -3 | 25µM* | 1%
CCCc1noc(-c2ccn3c(CNC(=O)c4ccc(C)c(F)c4)nnc3c2)n1 | 2% | 4 | 28µM* | 1%
CCC(=O)N(C1CCOCC1)C1CCN(S(=O)(=O)c2cccc(C)c2)CC1 | -8% | -10 | i | 3%
Cc1nn2c(N3CCC(O)C3)cc(-c3ccccc3)nc2c1C (configuration not stated) | 32% | 16 | 28µM* | 14%
O=C(c1cc(-c2ccccc2F)cc2c1OCCN2Cc1cccnc1)N1CCCC1 | 11%[87.6 µM] | -16 | u | u
